Measured values from ChEMBL document CHEMBL3988442, “University of Dundee, Small-Polar-MMV Screening Library” (2021).
Out of some 48,000 compounds screened, about 13,000 (27%) showed an effect of 50% or more. This is one part of the list.

Test system: Wolbachia pipientis
Assay: Anti-Wolbachia Cell-Based Screen
Assay type: functional
Set-up: scale not given: in the data most compounds retested in dose-response had high values
Details: 5 µM

First: CCc1cc(NCCNc2cccnc2)n2nccc2n1
Second: Fc1ccc(CN2CCOC[C@H](Oc3cccnc3)C2)cc1
The “Percent Effect” value of the first is lower: -9.581% for the first, 4.64% for the second.

Compared with `Cc1[nH]c(=O)[nH]c(=O)c1CN1CCCC(CCc2ccc(F)cc2F)C1` (configuration not stated), `CCN1CCCc2cc(CN3CCc4nc(C)[nH]c(=O)c4C3)ccc21` is higher in “Percent Effect” value: 2.06% for the first, 122.7% for the second.

Compared with `CSCCC(=O)N1CCC(Oc2cc(C)ccc2F)(C(=O)O)CC1`, `Cc1cc(C)cc(CN2CCN(C(=O)COCC3CCCO3)CC2=O)c1` (configuration not stated) is lower in “Percent Effect” value: 3.058% for the first, -14.3% for the second.

First: CS(=O)(=O)N1CCOC2(CCCN(c3ncc(F)cn3)C2)C1 (configuration not stated)
Second: CNC(=O)C1CCC2(CCN(c3ncc(C)cn3)CC2)CO1 (configuration not stated)
The “Percent Effect” value of the first is higher: 0.4401% for the first, -6.735% for the second.

Going from `CCC(C)(NCC(N)=O)c1nccs1` (configuration not stated) to `CC(C)(C)CC(=O)N1CCc2sccc2C1`, the “Percent Effect” value rises from -7.734% to -0.9665%.

Compared with `CCc1cnc(N2CCC3(CCN(CC)C3=O)CC2)nc1`, `CCN1CCC2(CCN(c3ncccn3)CC2)C1=O.O=C(O)C(F)(F)F` is higher in “Percent Effect” value: -13.53% for the first, 93.98% for the second.

Going from `COCCN1CCC2(CCN(c3ncccn3)CC2)C1=O.O=C(O)C(F)(F)F` to `COCCN1CCC2(CCN(Cc3cccs3)CC2)C1=O.O=C(O)C(F)(F)F`, the “Percent Effect” value falls from 97.58% to 6.379%.

Compared with `CCN1CCC2(CCN(Cc3nccs3)CC2)C1=O.O=C(O)C(F)(F)F`, `COCCN1CCC2(CCN(CC3CC3)CC2)C1=O.O=C(O)C(F)(F)F` is lower in “Percent Effect” value: -3.246% for the first, -9.065% for the second.

Compared with `NC(=O)CN(C(=O)c1c[nH]c2ncccc12)C1CCCC1`, `CC(C)CCC(=O)NCC(=O)N1CCCCCC1c1ccco1` (configuration not stated) is higher in “Percent Effect” value: -3.753% for the first, 14.42% for the second.

Going from `Cc1n[nH]c(C)c1CNCC(O)c1cccc(Cl)c1.Cl` (configuration not stated) to `Cc1cnc(NC(=O)c2cccc(CN(C)Cc3ccno3)c2)s1`, the “Percent Effect” value falls from 7.117% to 0.9625%.

Compared with `CCC(=O)N1CCCC1c1csc(Nc2cnccn2)n1` (configuration not stated), `COCC(=O)N1CCCC1c1csc(Nc2cnccn2)n1` (configuration not stated) is lower in “Percent Effect” value: 122% for the first, 91.87% for the second.

Going from `CC(=O)N1CCCC1c1csc(Nc2cnccn2)n1` (configuration not stated) to `O=C(CNc1nc(C(F)(F)F)cs1)N1CCc2sccc2C1`, the “Percent Effect” value rises from -5.394% to 8.259%.

First: CCn1nc2c(cc1=O)CN(Cc1ccc(-n3cccn3)cc1)CC2
Second: CCn1nc2c(cc1=O)CN(Cc1nc3ccccc3c(=O)[nH]1)CC2
The “Percent Effect” value of the first is higher: 7.019% for the first, -16.27% for the second.

First: CCN1CCCc2cc(CN3CCc4c(nc(C)[nH]c4=O)C3)ccc21
Second: CCn1nc2c(cc1=O)CN(Cc1cc(C)on1)CC2
The “Percent Effect” value of the first is higher: 149.4% for the first, 0.747% for the second.

Compared with `CCCn1nc2c(cc1=O)CN(CCCN1CCCC1=O)CC2`, `Cn1ncc2c(N3CCN(C(N)=O)CC3)nc(C3CCCC3)nc21` is higher in “Percent Effect” value: -4.188% for the first, 2.978% for the second.

First: CN(C)C(=O)c1n[nH]c2c1CCN(Cc1nccs1)C2
Second: O=C(C[S+]([O-])Cc1ccc(F)cc1)N1CCc2sccc2C1 (configuration not stated)
The “Percent Effect” value of the first is higher: 9.734% for the first, 1.066% for the second.

Going from `CC1Cc2ccccc2N1Cc1occc1C(=O)OCC(N)=O` (configuration not stated) to `CC(NCC(=O)N1CCc2sccc2C1)c1ccccc1F` (configuration not stated), the “Percent Effect” value rises from -8.495% to 93.75%.

Compared with `CC(C)(C)CC(=O)N1[C@@H](c2ccco2)[C@@H](CO)C[C@]12CCCCNC2=O`, `CCOC(=O)N1[C@@H](c2ccco2)[C@@H](CO)C[C@]12CCCCNC2=O` is higher in “Percent Effect” value: 102.1% for the first, 109.7% for the second.

First: CC(C)COC(=O)N1[C@@H](c2ccco2)[C@@H](CO)C[C@]12CCCCNC2=O
Second: O=C1OC2(CCNCC2)CN1CC(=O)N1CCCC1c1ccco1 (configuration not stated)
The “Percent Effect” value of the first is higher: 102% for the first, -0.7494% for the second.

First: CCN(CCn1cccn1)C(=O)CN1C(=O)OC[C@@H]1C(C)C
Second: CCN(C(=O)NCCc1ccc(C)cc1C)C(C)CS(C)(=O)=O (configuration not stated)
The “Percent Effect” value of the first is lower: -18.11% for the first, -11.16% for the second.

First: OCC1N(Cc2ccc(F)cc2)[C@H]2CC[C@]1(O)CC2 (some centres not stated)
Second: O[C@]12CC[C@H](CC1)N(Cc1ccc(F)cc1)C2CN1CCOCC1 (some centres not stated)
The “Percent Effect” value of the first is higher: 104.7% for the first, 104% for the second.

First: COc1cccc(CN2CCCCC2CN2CCOCC2)c1F (configuration not stated)
Second: COc1ccccc1CCNS(=O)(=O)N1CCOCC1
The “Percent Effect” value of the first is lower: 24.12% for the first, 112% for the second.

Compared with `Oc1cccc(CN2C[C@H]3CC[C@@H]2CN(Cc2ccc(F)cc2)C3)c1`, `Cl.Cl.OC(CN1CCN(Cc2ccc(F)cc2)CC1)C1CC1` (configuration not stated) is lower in “Percent Effect” value: 7.382% for the first, -6.832% for the second.

Going from `COc1ccc(OCCN(C)S(=O)(=O)N2CCOCC2)cc1` to `CN(CCOc1ccccc1Cl)S(=O)(=O)N1CCOCC1`, the “Percent Effect” value falls from -3.974% to -15.33%.

Compared with `COc1ccccc1CC(NC(=O)N1CCOCC1)C(C)C` (configuration not stated), `CCC(NS(=O)(=O)N1CCOCC1)c1ccccc1OC` (configuration not stated) is higher in “Percent Effect” value: -8.474% for the first, -7.282% for the second.

First: COc1ccccc1OCCNS(=O)(=O)N1CCOCC1
Second: Cc1cc(N2CCSCC2)ccc1NC(=O)N(CCO)C1CC1
The “Percent Effect” value of the first is higher: 86% for the first, -6.894% for the second.
